Our source for the growth values is PubChem BioAssay (NCI).

Values joined by “and” are separate entries in the source; they are usually repeats but may differ in a detail not shown here. Equal values may be shown once. About 83,000 compounds went through this panel and 20% of them were active in at least one assay; those are over-represented in the sample as a whole.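 Single-concentration screen, 48 h exposure, 96-well plates. Endpoint: percent growth. Below 10 = active.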 Active and inactive are the calls of the source.

Test systems include NCI-H23 lung; NCI-H226 lung; NCI-H322M lung; HOP-62 NSCLC; NCI-H460 lung; HOP-92 NSCLC; NCI-H522 lung; A549/ATCC NSCLC; 786-0 renal; COLO 205 colon.
What all share (assay): NCI-60 one-dose screen, 48 h (100 = growth as untreated, 0 = no growth, -100 = all killed)

Regarding `O=[N+]([O-])c1ccc(-n2[nH]nnc2=S)cc1`, the growth in the assay on NCI-H23 lung (10 µM unless noted) is 98.5% (inactive); in the assay with NCI-H226 lung (10 µM unless noted), 107% (inactive); in the assay with NCI-H322M lung (10 µM unless noted), 92.8% (inactive); with HOP-62 NSCLC (10 µM unless noted), 102% (inactive); in the assay on NCI-H460 lung (10 µM unless noted), 110% (inactive); with HOP-92 NSCLC (10 µM unless noted) it was 102% (inactive). The growth in the assay on NCI-H522 lung (10 µM unless noted) is 91.3% (inactive); in the assay on A549/ATCC NSCLC (10 µM unless noted), 102% (inactive); in the assay with 786-0 renal (10 µM unless noted) it was 106% (inactive); with COLO 205 colon (10 µM unless noted), 100% (inactive).
`Nc1ccc(N=Nc2ccc(S(=O)(=O)O)cc2)cc1S(=O)(=O)O`: the growth in the assay with NCI-H23 lung (10 µM unless noted) was 95.6% (inactive) and 99.8% (inactive); in the assay on NCI-H226 lung (10 µM unless noted), 110% (inactive) and 99.8% (inactive); in the assay on NCI-H322M lung (10 µM unless noted), 104% (inactive) and 110% (inactive); with HOP-62 NSCLC (10 µM unless noted) it was 118% (inactive) and 101% (inactive); in the assay on NCI-H460 lung (10 µM unless noted), 103% (inactive) and 96.2% (inactive); with HOP-92 NSCLC (10 µM unless noted), 90.9% (inactive) and 72% (inactive). In addition, the growth with NCI-H522 lung (10 µM unless noted) is 91% (inactive) and 96.3% (inactive); with A549/ATCC NSCLC (10 µM unless noted), 95.1% (inactive) and 103% (inactive); in the assay with 786-0 renal (10 µM unless noted), 104% (inactive) and 106% (inactive); with COLO 205 colon (10 µM unless noted) it was 125% (inactive) and 119% (inactive).
For the compound `Cc1ccc(S(=O)(=O)NCN2C(=O)c3ccccc3C2=O)cc1`, the growth in the assay on NCI-H23 lung (10 µM unless noted) is 103% (inactive); in the assay with NCI-H226 lung (10 µM unless noted), 115% (inactive); in the assay on NCI-H322M lung (10 µM unless noted), 105% (inactive); with HOP-62 NSCLC (10 µM unless noted) it was 112% (inactive); in the assay with NCI-H460 lung (10 µM unless noted) it was 113% (inactive); with HOP-92 NSCLC (10 µM unless noted), 109% (inactive). Also, the figures for the growth in the assay on NCI-H522 lung (10 µM unless noted), with A549/ATCC NSCLC (10 µM unless noted) and in the assay with 786-0 renal (10 µM unless noted) were 103% (inactive), 99% (inactive) and 103% (inactive), respectively.
On to `COc1ccc2c(=O)cc(-c3ccccc3)[nH]c2c1`, for which the growth with NCI-H23 lung (10 µM unless noted) was 34.4% (inactive) and 16.5% (inactive); with NCI-H226 lung (10 µM unless noted), 57.3% (inactive) and 23.8% (inactive); in the assay with NCI-H322M lung (10 µM unless noted), 66.1% (inactive) and 56.9% (inactive); with HOP-62 NSCLC (10 µM unless noted) it was 30.1% (inactive) and 21.2% (inactive); in the assay on NCI-H460 lung (10 µM unless noted), 6.58% (active) and 4.24% (active); with HOP-92 NSCLC (10 µM unless noted), 53.8% (inactive). The growth in the assay on NCI-H522 lung (10 µM unless noted) is -20% (active) and -68.2% (active); in the assay on A549/ATCC NSCLC (10 µM unless noted), 22.6% (inactive) and 13.9% (inactive); in the assay with 786-0 renal (10 µM unless noted), 35.3% (inactive) and -14.1% (active); in the assay with COLO 205 colon (10 µM unless noted), -19.6% (active) and -7.06% (active).
Turning to `CN(C)CCC(=O)c1ccc(Cl)cc1`, the growth was 109% (inactive) and 86.8% (inactive) in the assay on NCI-H23 lung (10 µM unless noted); 99.3% (inactive) and 110% (inactive) with NCI-H226 lung (10 µM unless noted); 110% (inactive) and 116% (inactive) in the assay on NCI-H322M lung (10 µM unless noted); 112% (inactive) and 115% (inactive) in the assay on HOP-62 NSCLC (10 µM unless noted); 113% (inactive) and 114% (inactive) in the assay on NCI-H460 lung (10 µM unless noted); 86.4% (inactive) and 124% (inactive) in the assay on HOP-92 NSCLC (10 µM unless noted). The growth with NCI-H522 lung (10 µM unless noted) was 79.8% (inactive) and -84.6% (active); in the assay with A549/ATCC NSCLC (10 µM unless noted) it was 109% (inactive) and 107% (inactive); with 786-0 renal (10 µM unless noted) it was 104% (inactive) and 106% (inactive); in the assay on COLO 205 colon (10 µM unless noted), 121% (inactive) and 118% (inactive).
Consider `CCCCCCCCCCCCCCCc1ccc(Cl)c(O)c1Cl` (tested in a mixture with another compound), for which the growth in the assay on NCI-H23 lung (0.25 µM) is 19.1% (inactive); in the assay on NCI-H23 lung (10 µM), 88.8% (inactive); with NCI-H226 lung (0.25 µM), 5.35% (active); with NCI-H226 lung (10 µM), 93.6% (inactive); in the assay on HOP-62 NSCLC (0.25 µM), 19% (inactive); in the assay on HOP-62 NSCLC (10 µM), 97.5% (inactive). For the same compound, the growth with NCI-H460 lung (0.25 µM) was 5.78% (active); in the assay on NCI-H460 lung (10 µM), 104% (inactive); in the assay on HOP-92 NSCLC (0.25 µM), 17.5% (inactive); in the assay with HOP-92 NSCLC (10 µM), 105% (inactive); with NCI-H522 lung (0.25 µM), 12.1% (inactive); in the assay with NCI-H522 lung (10 µM), 83.1% (inactive). In addition, the growth in the assay with A549/ATCC NSCLC (0.25 µM) was 38.5% (inactive); in the assay on A549/ATCC NSCLC (10 µM), 71.9% (inactive); with 786-0 renal (0.25 µM) it was 15.6% (inactive); in the assay on 786-0 renal (10 µM) it was 107% (inactive); with COLO 205 colon (0.25 µM), 49.3% (inactive); with COLO 205 colon (10 µM), 114% (inactive).
Regarding `CNC(=O)c1cc(Oc2ccc(CC(=O)Nc3cc(C(C)(C)C)nn3C)cc2)ccn1`, the growth was 50% (inactive) with NCI-H23 lung (1 µM); 49% (inactive) in the assay on NCI-H23 lung (10 µM); 48.9% (inactive) in the assay on NCI-H23 lung (30 µM); 61.6% (inactive) in the assay on NCI-H226 lung (10 µM); 49.4% (inactive) with NCI-H226 lung (30 µM); 92.5% (inactive) with NCI-H322M lung (1 µM). The growth was 93.4% (inactive) in the assay with NCI-H322M lung (10 µM); 105% (inactive) in the assay with NCI-H322M lung (30 µM); 55% (inactive) in the assay with HOP-62 NSCLC (1 µM); 77.6% (inactive) in the assay with HOP-62 NSCLC (10 µM); 75.1% (inactive) with HOP-62 NSCLC (30 µM); 79.4% (inactive) with NCI-H460 lung (1 µM). Also, the growth is 66.7% (inactive) with NCI-H460 lung (10 µM); 80.7% (inactive) with NCI-H460 lung (30 µM); 74.7% (inactive) in the assay with HOP-92 NSCLC (1 µM); 93.5% (inactive) with HOP-92 NSCLC (10 µM); 92.6% (inactive) in the assay on HOP-92 NSCLC (30 µM); 74.3% (inactive) in the assay on NCI-H522 lung (1 µM). Also, the growth was 54.9% (inactive) in the assay on NCI-H522 lung (10 µM); 71.7% (inactive) with NCI-H522 lung (30 µM); 71.2% (inactive) with A549/ATCC NSCLC (1 µM); 67.2% (inactive) with A549/ATCC NSCLC (10 µM); 80.8% (inactive) with A549/ATCC NSCLC (30 µM); 90.7% (inactive) with 786-0 renal (1 µM). The growth with 786-0 renal (10 µM) was 100% (inactive); with 786-0 renal (30 µM) it was 93.8% (inactive); in the assay with COLO 205 colon (10 µM) it was 77.1% (inactive); in the assay on COLO 205 colon (30 µM), 91.2% (inactive).
